Where “and” joins values, the source holds several entries; their conditions need not be identical. Identical values can stand only once. Inconclusive results are not listed. Calls of active or inactive are those of the source. Unless noted, the call rests on the fitted dose curve.
How the values were obtained:
[1] = target: Voltage-gated inwardly rectifying potassium channel KCNH2 (Homo sapiens) (UniProt Q12809); experiment: qHTS Assay for Small Molecule Inhibitors of the Human hERG Channel Activity (AID 588834; active means well fitted curve in the direction sought with a large enough effect; an effect the other way counts as inactive or inconclusive;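 further: lower thallium flux fluorescence means stronger hERG block; nearly all actives have a fitted effect of over 50% in size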; further: potency means the concentration at half of the fitted maximal effect)
Outline: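 Cells were infected with hERG-BacMam virus for 4 hrs at room temperature, grown overnight, then seeded at 2000/well. After dye loading and roughly 10 min compound treatment, thallium influx was triggered and fluorescence recorded.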

[2] = target: Luciferin 4-monooxygenase (Photinus pyralis) (UniProt P08659); experiment: Biochemical firefly luciferase enzyme assay for NPC (AID 624030; active means well fitted curve in the direction sought with a large enough effect; an effect the other way counts as inactive or inconclusive;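 further: purified P. pyralis luciferase at 10 nM with luciferin and ATP substrate; series mostly up to about 59 µM; 0% = DMSO and -100% = full luciferase inhibition by PTC124 control; nearly all actives have a fitted effect of over 70% in size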)
Outline: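 Purified P. pyralis luciferase at 10 nM in 50 mM Tris Acetate (final), luminescence read within 5 minutes of enzyme addition to compounds. Activity normalised to PTC124 versus DMSO; concentration-response curves classed by r2, magnitude and activity.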

[3] = target: Bile acid receptor (Homo sapiens) (UniProt Q96RI1); experiment: qHTS assay for small molecule antagonists of farnesoid X receptor signaling (AID 588526); further: on the % scale 0 is the no-effect control and ±100 the full control effect
Outline: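 Antagonist mode: titrated compounds tested against chenodeoxycholic acid stimulation (normalized to 50 uM CDCA and DMSO) in GeneBLAzer HEK293T cells for 16 h. Beta-lactamase read by CCF4 fluorescence; IC50 from Hill fits.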

[4] = target: Peroxisome proliferator-activated receptor gamma (Homo sapiens) (UniProt P37231); experiment: qHTS assay for small molecule agonists of peroxisome proliferator-activated receptor gamma signaling (AID 588536; active means well fitted curve in the direction sought with a large enough effect in the signal ratio, with a control signal flat, not every such curve was filed as active; the % refers to the signal ratio;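 further: 0% = DMSO basal wells and 100% = rosiglitazone at 2 µM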)
Outline: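 Beta-lactamase reporter read-out: CCF4 fluorescence (ex 405, em 460/530 nm) after 2 h at RT. HEK293 GeneBLAzer cells were treated for 16 h at 37 C. Hill fits gave EC50 and efficacy versus 2 uM rosiglitazone (100%) and DMSO (0%).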

[5] = target: Vitamin D3 receptor (Homo sapiens) (UniProt P11473); experiment: qHTS assay for small molecule antagonists of vitamin D receptor signaling (AID 588541);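 further: receptor activated by calcitriol during compound treatment; series mostly up to about 77 µM; on the % scale 0 is the no-effect control and ±100 the full control effect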
Outline: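 VDR-UAS-bla HEK293T cells in 2% charcoal-stripped FBS were stimulated with 1-alpha,25-dihydroxyvitamin D3 (3 nM final) plus compound for 16 h at 37 C. The beta-lactamase CCF4 readout was normalized to 50 nM agonist and DMSO, and Hill fits gave IC50.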

[6] = target: Vitamin D3 receptor (Homo sapiens) (UniProt P11473); experiment: qHTS assay for small molecule agonists of vitamin D receptor signaling (AID 588543);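 further: 0% = DMSO basal and 100% = reference agonist control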
Outline: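 qHTS in agonist mode: compound titrations stimulate a VDR-driven β-lactamase reporter in HEK293T cells over 16 h at 37 °C. Response normalized to 50 nM 1α,25-dihydroxyvitamin D3 = 100%, DMSO = 0%; Hill fitting gives EC50 and maximal response.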

[7] = qHTS assay for small molecule agonists of retinoid X receptor alpha signaling (AID 588544); conditions: HEK293T RXRa-UAS-bla, beta-lactamase reporter, 18 h; 530 nm emission;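 on activation: 0% = DMSO basal wells and 100% = reference agonist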
[8] = target: Retinoic acid receptor RXR-alpha (Homo sapiens) (UniProt P19793); experiment: as above
[9] = target: Thyroid hormone receptor beta (Homo sapiens) (UniProt P10828); experiment: qHTS assay for small molecule agonists of thyroid hormone receptor beta signaling (AID 588545)
Outline: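 Agonist activity was read as beta-lactamase CCF4 fluorescence (405 ex, 460/530 em), scaled between DMSO (0%) and 10 nM T3 (100%), then Hill-fitted for EC50 and efficacy. HEK 293 TR-UAS-bla cells in 2% charcoal/dextran FBS medium were exposed 18 h at 37 C.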

[10] = qHTS assay for small molecule antagonists of retinoid X receptor alpha signaling (AID 588546; active means well fitted inhibition curve with a large enough effect in the signal ratio, with a control signal flat, not every such curve was filed as active; the % refers to the signal ratio; further: potency means the concentration at half of the fitted maximal effect); conditions: HEK293T RXRa-UAS-bla, beta-lactamase ratio, antagonist mode; measured here: W530 green channel, cytotoxicity proxy
Outline: (§1)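 Beta-lactamase reporter inhibition, read as CCF4 fluorescence ratio (ex 405, em 460/530 nm) after 2 h at RT. HEK293T UAS-bla cells, 2500/well, were stimulated with 9-cis-RA at 500 or 100 nM final alongside test compound for 18 h at 37 C.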

[11] = target: Retinoic acid receptor RXR-alpha (Homo sapiens) (UniProt P19793); experiment: as above; conditions: HEK293T RXRa-UAS-bla, beta-lactamase ratio, antagonist mode
Outline: as §1

[12] = S16 Schwann cell viability assay (CellTiter-Glo assay) (AID 624031; active means well fitted curve in the direction sought with a large enough effect; an effect the other way counts as inactive or inconclusive; further: nearly all actives have a fitted effect of over 70% in size; further: potency means the concentration at half of the fitted maximal effect)
Outline: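 Native S16 rat Schwann cells in DMEM/10% FBS without phenol red were incubated overnight, then exposed to compounds for 24 h at 37 °C/5% CO2. Viability was read as ATP luminescence (CellTiter-Glo), normalized to no-cell wells and DMSO (0%).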

[13] = target: Estrogen receptor (Homo sapiens) (UniProt P03372); experiment: qHTS assay for small molecule agonists of estrogen receptor alpha signaling (AID 588514);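 further: 0% = vehicle only and 100% = reference agonist; nearly all actives have a fitted effect of over 70% in size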
Outline: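 EC50 and efficacy came from Hill fits of beta-lactamase reporter signal (CCF4 dye, 2 h at room temperature) scaled between DMSO and 20 nM 17-beta-estradiol. Agonist mode: HEK293 ER-alpha-UAS-bla cells in charcoal/dextran-stripped serum medium, 18 h compound exposure at 37 C.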

[14] = target: Androgen receptor (Homo sapiens) (UniProt P10275); experiment: qHTS assay for small molecule agonists of androgen receptor signaling (AID 588515; active means well fitted curve in the direction sought with a large enough effect in the signal ratio, with a control signal flat; the % refers to the signal ratio; further: on the % scale 0 is the no-effect control and ±100 the full control effect); conditions: AR-UAS-bla HEK293, beta-lactamase ratio, agonist 16 h; stronger effect = higher value
Outline: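 Stimulation of an AR-responsive β-lactamase reporter in GripTite HEK293 cells was measured after 16 h compound exposure at 37 °C, via CCF4 fluorescence after 2 h RT. EC50 from Hill fits, normalized to R1881 at 30 nM.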

[15] = target: Glucocorticoid receptor (Homo sapiens) (UniProt P04150); experiment: qHTS assay for small molecule agonists of glucocorticoid receptor signaling (AID 588532; active means well fitted curve in the direction sought with a large enough effect in the signal ratio, with a control signal flat; the % refers to the signal ratio;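 further: 100% = dexamethasone at 0.1 µM and 0% = DMSO only wells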); conditions: HeLa MMTV-bla, beta-lactamase ratio, agonist, 18 h; stronger effect = higher value; percent of dexamethasone control, DMSO zero
Outline: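 MMTV-bla HeLa beta-lactamase reporter cells in 1% charcoal/dextran FBS medium, compounds up to 92 uM for 18 h at 37 C, CCF4 readout; normalized to 0.1 uM dexamethasone (100%), EC50 and efficacy from Hill fits.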

[16] = qHTS assay for small molecule antagonists of peroxisome proliferator-activated receptor delta signaling (AID 588535); conditions: HEK293T PPARd-UAS-bla, beta-lactamase FRET ratio, 18 h; 460 nm channel;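 further: cells co-treated with a PPAR-delta agonist as stimulator during compound exposure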
Outline: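 Fluorescence from CCF4-loaded GeneBLAzer PPAR-delta-UAS-bla HEK293T cells (2 hrs RT loading) quantified reporter inhibition after an 18 hr, 37 C compound exposure across a titration.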

[17] = target: Peroxisome proliferator-activated receptor gamma (Homo sapiens) (UniProt P37231); experiment: qHTS assay for small molecule antagonists of peroxisome proliferator-activated receptor gamma signaling (AID 588537; active means well fitted inhibition curve with a large enough effect in the signal ratio, with a control signal flat, not every such curve was filed as active; the % refers to the signal ratio;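 further: reporter cells co-stimulated with 50 nM rosiglitazone agonist during compound treatment; % of control where 0% means no effect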)
Outline: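 Fluorescence at 460 and 530 nm (405 nm excitation) reported beta-lactamase cleavage of CCF4 after 2 h room-temperature loading. HEK293 reporter cells in 1% charcoal/dextran-treated FBS had received compound and rosiglitazone for 16 h.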

[18] = target: Thyroid hormone receptor beta (Homo sapiens) (UniProt P10828); experiment: qHTS assay for small molecule antagonists of thyroid hormone receptor beta signaling (AID 588547; active means well fitted inhibition curve with a large enough effect in the signal ratio, with a control signal flat, not every such curve was filed as active; the % refers to the signal ratio;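 further: cells stimulated with 0.4 nM T3 agonist during compound exposure; series mostly up to about 77 µM; on the % scale 0 is the no-effect control and ±100 the full control effect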); conditions: TR-UAS-bla HEK293, beta-lactamase ratio, antagonist mode, 18 h
Outline: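 TR-UAS-bla GripTite HEK293 cells in 2% charcoal/dextran FBS medium; compounds 0.59 nM to 92 uM with T3 at 0.4nM final, 18 h at 37 C. Beta-lactamase read by CCF4 fluorescence (460/530 nm); Hill fits gave IC50 and efficacy.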

[19] = target: Glucocorticoid receptor (Homo sapiens) (UniProt P04150); experiment: qHTS assay for small molecule antagonists of glucocorticoid receptor signaling (AID 588533; active means well fitted inhibition curve with a large enough effect in the signal ratio, with a control signal flat, not every such curve was filed as active; the % refers to the signal ratio; further: on the % scale 0 is the no-effect control and ±100 the full control effect)
Outline: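 Antagonist-mode qHTS: compound titrations added to GRE-bla HeLa cells, then dexamethasone 2 nM final; 18 h, 37 C. CCF4 FRET fluorescence normalized to dexamethasone and DMSO; IC50 from Hill fit.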

[20] = target: Androgen receptor (Homo sapiens) (UniProt P10275); experiment: qHTS assay for small molecule antagonists of androgen receptor signaling (AID 588516; active means well fitted curve in the direction sought with a large enough effect in the signal ratio, with a control signal flat, not every such curve was filed as active; the % refers to the signal ratio; further: on the % scale 0 is the no-effect control and ±100 the full control effect)
Outline: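 Antagonist-mode qHTS: inhibition of R1881 (10 nM)-driven beta-lactamase expression in GripTite HEK 293 cells is measured after 16 h; values are Hill-derived IC50s normalized between R1881 and DMSO wells.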

Chain of Retinoic acid receptor RXR-alpha (Homo sapiens) (P19793 whole entry, looked up): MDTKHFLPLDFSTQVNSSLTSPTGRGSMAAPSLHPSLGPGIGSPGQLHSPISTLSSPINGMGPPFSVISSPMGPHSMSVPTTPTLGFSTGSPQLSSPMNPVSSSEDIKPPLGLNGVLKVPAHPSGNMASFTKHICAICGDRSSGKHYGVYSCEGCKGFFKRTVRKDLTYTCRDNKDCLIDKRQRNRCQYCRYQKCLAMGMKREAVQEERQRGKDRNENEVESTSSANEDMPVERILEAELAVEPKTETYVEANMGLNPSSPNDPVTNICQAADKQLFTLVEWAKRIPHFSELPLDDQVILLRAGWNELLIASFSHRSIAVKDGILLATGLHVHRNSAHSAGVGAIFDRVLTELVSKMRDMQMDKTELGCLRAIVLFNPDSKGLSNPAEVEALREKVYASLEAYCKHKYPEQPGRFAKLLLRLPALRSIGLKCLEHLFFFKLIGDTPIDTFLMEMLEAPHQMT
Chain of Androgen receptor (Homo sapiens) (P10275 whole entry, looked up): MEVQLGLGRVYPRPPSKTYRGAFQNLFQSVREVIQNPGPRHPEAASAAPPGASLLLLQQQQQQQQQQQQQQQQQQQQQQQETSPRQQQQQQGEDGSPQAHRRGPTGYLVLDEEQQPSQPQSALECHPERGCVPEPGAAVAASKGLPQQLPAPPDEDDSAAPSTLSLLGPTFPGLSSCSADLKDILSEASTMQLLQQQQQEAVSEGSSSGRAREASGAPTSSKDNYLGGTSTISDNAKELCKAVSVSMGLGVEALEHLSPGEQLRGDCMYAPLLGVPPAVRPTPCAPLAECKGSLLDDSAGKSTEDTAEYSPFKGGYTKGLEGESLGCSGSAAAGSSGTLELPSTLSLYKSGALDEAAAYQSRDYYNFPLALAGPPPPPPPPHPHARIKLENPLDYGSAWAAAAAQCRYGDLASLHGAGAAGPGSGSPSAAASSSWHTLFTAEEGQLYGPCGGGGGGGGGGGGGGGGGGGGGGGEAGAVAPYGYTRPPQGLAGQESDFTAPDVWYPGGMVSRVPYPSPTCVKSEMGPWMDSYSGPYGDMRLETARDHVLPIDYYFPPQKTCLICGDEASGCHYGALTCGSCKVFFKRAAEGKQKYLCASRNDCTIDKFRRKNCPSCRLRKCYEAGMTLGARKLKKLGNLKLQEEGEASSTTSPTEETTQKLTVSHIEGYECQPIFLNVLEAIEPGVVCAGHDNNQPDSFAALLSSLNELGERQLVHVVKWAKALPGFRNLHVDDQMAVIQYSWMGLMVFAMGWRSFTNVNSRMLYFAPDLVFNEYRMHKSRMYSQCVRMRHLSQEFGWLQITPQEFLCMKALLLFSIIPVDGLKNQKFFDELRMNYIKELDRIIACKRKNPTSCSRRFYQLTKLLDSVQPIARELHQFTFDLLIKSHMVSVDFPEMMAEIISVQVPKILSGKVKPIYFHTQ
Chain of Glucocorticoid receptor (Homo sapiens) (P04150 whole entry, looked up): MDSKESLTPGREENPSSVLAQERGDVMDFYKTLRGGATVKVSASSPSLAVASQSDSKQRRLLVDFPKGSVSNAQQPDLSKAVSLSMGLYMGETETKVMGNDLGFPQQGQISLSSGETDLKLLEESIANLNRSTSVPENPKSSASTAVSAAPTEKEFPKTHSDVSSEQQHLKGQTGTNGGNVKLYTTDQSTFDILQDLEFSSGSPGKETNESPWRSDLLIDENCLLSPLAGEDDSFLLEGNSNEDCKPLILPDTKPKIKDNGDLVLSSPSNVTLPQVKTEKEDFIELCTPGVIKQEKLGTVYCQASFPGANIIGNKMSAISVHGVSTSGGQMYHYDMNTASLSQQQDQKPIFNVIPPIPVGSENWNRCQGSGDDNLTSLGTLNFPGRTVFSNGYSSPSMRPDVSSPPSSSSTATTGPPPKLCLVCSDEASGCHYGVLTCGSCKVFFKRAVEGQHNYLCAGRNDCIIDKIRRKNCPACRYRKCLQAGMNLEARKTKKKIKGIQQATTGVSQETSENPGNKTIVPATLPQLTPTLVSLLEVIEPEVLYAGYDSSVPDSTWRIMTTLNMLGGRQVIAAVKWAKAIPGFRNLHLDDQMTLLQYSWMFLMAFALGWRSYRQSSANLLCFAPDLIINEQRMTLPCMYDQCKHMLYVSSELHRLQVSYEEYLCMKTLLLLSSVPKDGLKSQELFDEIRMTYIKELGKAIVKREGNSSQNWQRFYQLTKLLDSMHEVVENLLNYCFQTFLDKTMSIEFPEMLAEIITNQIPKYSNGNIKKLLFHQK
Chain of Voltage-gated inwardly rectifying potassium channel KCNH2 (Homo sapiens) (Q12809 whole entry, looked up): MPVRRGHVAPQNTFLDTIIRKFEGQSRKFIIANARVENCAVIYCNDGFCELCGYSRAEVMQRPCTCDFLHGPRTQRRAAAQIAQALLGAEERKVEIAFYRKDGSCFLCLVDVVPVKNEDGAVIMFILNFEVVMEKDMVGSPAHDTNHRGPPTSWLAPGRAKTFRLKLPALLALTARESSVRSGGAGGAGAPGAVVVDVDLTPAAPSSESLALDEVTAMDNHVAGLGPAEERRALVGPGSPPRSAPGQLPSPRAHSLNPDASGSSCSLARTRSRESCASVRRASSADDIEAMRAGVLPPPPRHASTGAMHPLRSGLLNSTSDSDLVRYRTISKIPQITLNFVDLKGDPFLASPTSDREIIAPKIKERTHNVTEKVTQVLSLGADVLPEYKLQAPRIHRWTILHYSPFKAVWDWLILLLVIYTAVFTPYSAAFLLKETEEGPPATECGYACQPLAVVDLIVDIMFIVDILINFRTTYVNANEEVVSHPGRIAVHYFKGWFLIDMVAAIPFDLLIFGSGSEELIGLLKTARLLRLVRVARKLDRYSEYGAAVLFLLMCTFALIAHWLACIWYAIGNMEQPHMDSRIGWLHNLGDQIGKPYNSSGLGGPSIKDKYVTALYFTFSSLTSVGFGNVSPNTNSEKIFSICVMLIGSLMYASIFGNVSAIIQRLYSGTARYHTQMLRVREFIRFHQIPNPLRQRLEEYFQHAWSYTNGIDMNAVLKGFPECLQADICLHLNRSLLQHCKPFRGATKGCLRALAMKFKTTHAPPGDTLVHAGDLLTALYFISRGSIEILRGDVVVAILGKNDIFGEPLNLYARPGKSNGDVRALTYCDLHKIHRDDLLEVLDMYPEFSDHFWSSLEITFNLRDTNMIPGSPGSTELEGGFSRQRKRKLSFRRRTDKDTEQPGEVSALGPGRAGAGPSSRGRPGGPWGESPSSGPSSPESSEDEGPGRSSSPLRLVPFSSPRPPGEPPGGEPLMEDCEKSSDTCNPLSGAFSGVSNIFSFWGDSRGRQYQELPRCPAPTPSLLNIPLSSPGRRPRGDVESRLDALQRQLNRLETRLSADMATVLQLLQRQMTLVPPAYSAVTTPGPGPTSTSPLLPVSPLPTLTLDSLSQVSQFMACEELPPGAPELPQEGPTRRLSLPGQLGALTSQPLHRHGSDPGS
Chain of Vitamin D3 receptor (Homo sapiens) (P11473 whole entry, looked up): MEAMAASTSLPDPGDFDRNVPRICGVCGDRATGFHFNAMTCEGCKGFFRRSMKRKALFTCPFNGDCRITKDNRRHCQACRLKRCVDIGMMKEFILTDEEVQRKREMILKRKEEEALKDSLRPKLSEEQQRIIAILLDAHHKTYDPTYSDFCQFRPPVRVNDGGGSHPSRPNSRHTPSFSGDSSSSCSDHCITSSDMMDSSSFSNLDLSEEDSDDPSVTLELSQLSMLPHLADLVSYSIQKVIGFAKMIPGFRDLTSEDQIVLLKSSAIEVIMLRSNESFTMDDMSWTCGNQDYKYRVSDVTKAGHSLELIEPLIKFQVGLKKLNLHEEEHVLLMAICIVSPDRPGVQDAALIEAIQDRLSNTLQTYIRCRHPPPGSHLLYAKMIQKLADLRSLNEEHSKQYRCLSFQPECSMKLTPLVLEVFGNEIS
Chain of Peroxisome proliferator-activated receptor gamma (Homo sapiens) (P37231 whole entry, looked up): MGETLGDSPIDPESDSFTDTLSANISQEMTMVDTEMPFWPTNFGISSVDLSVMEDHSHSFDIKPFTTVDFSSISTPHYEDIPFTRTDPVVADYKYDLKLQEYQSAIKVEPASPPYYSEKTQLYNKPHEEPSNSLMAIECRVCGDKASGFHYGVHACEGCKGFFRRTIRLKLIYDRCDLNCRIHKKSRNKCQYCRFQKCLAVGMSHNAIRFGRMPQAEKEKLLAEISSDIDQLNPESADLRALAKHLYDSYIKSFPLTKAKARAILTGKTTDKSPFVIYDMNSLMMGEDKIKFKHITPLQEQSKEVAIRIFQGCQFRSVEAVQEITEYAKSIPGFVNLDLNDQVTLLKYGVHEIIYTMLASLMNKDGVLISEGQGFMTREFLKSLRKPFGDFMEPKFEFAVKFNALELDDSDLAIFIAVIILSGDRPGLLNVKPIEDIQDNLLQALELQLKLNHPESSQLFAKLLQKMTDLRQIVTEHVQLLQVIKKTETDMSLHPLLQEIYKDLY
Chain of Bile acid receptor (Homo sapiens) (Q96RI1 whole entry, looked up): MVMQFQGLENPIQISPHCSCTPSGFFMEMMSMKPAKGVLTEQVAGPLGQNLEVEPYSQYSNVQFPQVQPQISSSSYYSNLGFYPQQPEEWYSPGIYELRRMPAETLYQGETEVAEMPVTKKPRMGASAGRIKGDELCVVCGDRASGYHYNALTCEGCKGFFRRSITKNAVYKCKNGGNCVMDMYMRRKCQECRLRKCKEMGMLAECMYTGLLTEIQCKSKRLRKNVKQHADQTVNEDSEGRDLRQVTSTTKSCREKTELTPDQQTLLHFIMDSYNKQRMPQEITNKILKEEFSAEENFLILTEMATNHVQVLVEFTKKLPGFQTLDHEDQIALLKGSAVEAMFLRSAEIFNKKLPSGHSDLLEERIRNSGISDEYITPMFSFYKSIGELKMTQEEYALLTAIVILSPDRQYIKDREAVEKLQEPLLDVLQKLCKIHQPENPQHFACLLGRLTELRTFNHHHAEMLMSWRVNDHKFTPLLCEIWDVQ

CN1CCC(Nc2ncc3ncnc(Nc4ccc(F)c(Cl)c4)c3n2)CC1
active: Potency [1] 12.6 µM
inactive: Potency [2]

c1ccc2occc2c1
-13.5% and -7.35%: max response [10]
inactive: outcome [3] | outcome [4] | outcome [5] | outcome [6] | Potency [8] | outcome [9] | max response [11] 6.36% and -5.03% | Potency [1] | Potency [2]
-16.2%: max response [7]

CC(C)N(CCC(=O)c1ccc2ccccc2c1)Cc1ccccc1
active: Potency [1] 3.16 µM

Nc1c2ccccc2nc2ccccc12
inactive: outcome [4] | Potency [1] | Potency [2] | Potency [12]

CCCC(=O)c1cc(O)c(O)cc1O
inactive: outcome [13] | activation [14] -9.57% | outcome [3] | activation [15] 7.26% | outcome [4] | outcome [17] | outcome [5] | outcome [6] | Potency [8] | outcome [9] | max response [11] 15.9% | activity change % (negative = inhibition) [18] -21% | Potency [1]
4.85%: max response [10]
11.4%: max response [7]
14.6%: max response [16]

O=S(=O)(O)c1ccc2nc(-c3ccccc3)[nH]c2c1
inactive: Potency [1]

O=C(Nc1ccc(Cl)cc1)Nc1ccc(Cl)c(Cl)c1
inactive: outcome [13] | activation [15] 4.25% | outcome [9]

Oc1ccccc1
-6.84% and 11%: max response [16]
-7.3% and -10.8% and -13%: max response [10]
inactive: outcome [3] | outcome [4] | max response [11] 17.6% and -10.1% and 2.32% | Potency [1]

COc1ccccc1N1CCN(CCN2C(=O)CC3(CCCC3)CC2=O)CC1
active: Potency [1] 1.12 µM

CN1C(=O)c2ccccc2C1=O
-17.2%: max response [7]
inactive: activation [15] -9.8% | outcome [19] | outcome [4] | outcome [17] | outcome [5] | outcome [6] | Potency [8] | outcome [9] | activity change % (negative = inhibition) [18] -4.79% | Potency [2]
-32.8%: max response [16]

O=C(c1ccccc1)c1ccccc1
inactive: activation [14] 19.2% and -0.683% | outcome [20] | outcome [3] | activation [15] -1.61% and 0.77% | outcome [19] | outcome [5] | outcome [6] | Potency [8] | max response [11] 29.2% and -10.9% | Potency [2]
-0.815% and -2.27%: max response [10]
-13.1% and -5.43%: max response [7]
3.99% and -25%: max response [16]

CC(=O)OC/C=C(C)/C=C/C=C(C)/C=C/C1=C(C)CCCC1(C)C
inactive: outcome [13] | outcome [4] | outcome [5] | outcome [6] | outcome [9] | max response [11] 0.429% | activity change % (negative = inhibition) [18] 1.82% | Potency [1] | Potency [2]
34.7%: max response [16]
10.5%: max response [10]

CCCCCCCCCCCCCCCC[n+]1ccccc1
21.5%: max response [16]
active: Potency [12] 36.1 µM
inactive: activation [15] 4.95% | outcome [4] | outcome [6] | Potency [8] | max response [11] -34.1% | Potency [2]
11.3%: max response [10]
3.2%: max response [7]

OCc1c[nH]c2ccccc12
2.29%: max response [10]
inactive: activation [14] -13.7% | outcome [20] | outcome [3] | outcome [4] | outcome [5] | outcome [6] | Potency [8] | outcome [9] | max response [11] -2.51% | activity change % (negative = inhibition) [18] 13% | Potency [1]
1.88%: max response [7]

CCCCC(CC)COC(=O)c1ccccc1C(=O)O (centres undefined)
-0.199% and -12.8%: max response [10]
-31.8%: max response [16]
0.375% and 2.79%: max response [7]
inactive: outcome [19] | outcome [5] | outcome [6] | Potency [8] | outcome [9] | max response [11] -7.29% and -5.81% | activity change % (negative = inhibition) [18] -5.5% and 6.91% | Potency [1]

CC(C)(c1ccc(O)cc1)c1ccc(O)cc1
-24.6%: max response [16]
inactive: outcome [9] | max response [11] -28% and 10.2%
-4.03% and -11.6%: max response [10]

CCCCCCCCCCCC[N+](C)(C)Cc1ccccc1
29.6%: max response [16]
inactive: activation [14] -8.21% | outcome [20] | outcome [3] | activation [15] 1.25% | outcome [19] | outcome [4] | outcome [17] | outcome [5] | outcome [6] | outcome [9] | activity change % (negative = inhibition) [18] -19.6% | Potency [2]

CC(C)C(C)(C)C(C)(C)C(C)(C)S
5.05% and 21.4%: max response [16]
-6.07% and -23.3%: max response [7]
-12% and -14.7%: max response [10]
inactive: outcome [13] | activation [14] -7.25% and 10.8% | outcome [20] | outcome [4] | outcome [17] | outcome [5] | outcome [6] | Potency [8] | max response [11] 11.7% and -0.658% | activity change % (negative = inhibition) [18] 1.2% and -6.79% | Potency [1] | Potency [2]

COC(=O)c1c(Cl)c(Cl)c(C(=O)OC)c(Cl)c1Cl
-8.5%: max response [16]
inactive: outcome [13] | outcome [3] | activation [15] -1.01% | outcome [19] | outcome [17] | outcome [5] | outcome [6] | Potency [8] | outcome [9] | max response [11] 4.25% | activity change % (negative = inhibition) [18] 3.31%
-11.5%: max response [10]
-4.07%: max response [7]

CCN(CC)CCOc1ccc(/C(=C(\Cl)c2ccccc2)c2ccccc2)cc1
inactive: activation [14] -16% | outcome [20] | activation [15] 7.97% | outcome [19] | outcome [6]
active: Potency [11] 39.8 µM
-2.07%: max response [10]

O=[N+]([O-])c1ccc(-c2nc(-c3ccc(F)cc3)c(-c3ccncc3)[nH]2)cc1
active: Potency [1] 8.91 µM

— PubChem BioAssay (NCATS)
